G9a block: inhibitors of human histone lysine methyltransferase G9a | Q96KQ7 | G9a H3K9 monomethylation, AlphaScreen, 2 h | Potency, µM (titrated, usually from 102 µM), for the others: at the highest dose activity, negative = inhibition, usual class: inhibitors | hit rate 8.8% among 350,000 | AID 504332; also: % is scaled to controls: 0 for no effect and ±100 for the full control effect; nearly all actives have a fitted effect of over 75% in size
Target sequence (Q96KQ7 913-1193 limits assumed): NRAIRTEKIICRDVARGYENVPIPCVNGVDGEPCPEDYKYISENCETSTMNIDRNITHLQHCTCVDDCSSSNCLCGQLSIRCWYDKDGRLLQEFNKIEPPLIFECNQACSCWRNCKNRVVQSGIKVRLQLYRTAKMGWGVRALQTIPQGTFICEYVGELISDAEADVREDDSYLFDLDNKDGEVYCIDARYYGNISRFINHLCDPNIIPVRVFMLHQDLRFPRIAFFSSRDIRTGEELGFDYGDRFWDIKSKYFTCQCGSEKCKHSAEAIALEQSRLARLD
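Using a bead-based AlphaScreen, monomethylated H3K9 product from 2 h room-temperature reactions (G9a 20 nM, peptide 500 nM, SAM 20 uM) was detected with 0.5 ug/mL rabbit anti-H3K9me1 antibody.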
JMJD2A Tudor: JMJD2A Tudor domain (human) inhibition; hit rate 4.4% among 390,000; Potency, µM (titrated, usually from 114 µM), inactives show at the top dose activity change, negative = inhibition, hits mostly inhibitors; O75164; AlphaScreen JMJD2A-Tudor / H3K4me3 peptide binding; AID 504339; also: % is scaled to controls: 0 for no effect and ±100 for the full control effect; nearly all actives have a fitted effect of over 50% in size
BAZ2B block: blocks human BAZ2B | AlphaScreen BAZ2B-H3K14Ac peptide displacement | Potency, µM (top dose mostly 114 µM), for the others: at the top dose activity change, negative = inhibition, hits mostly inhibitors | hit rate 4.4% among 360,000 | Q9UIF8; also: % is scaled to controls: 0 for no effect and ±100 for the full control effect; nearly all actives have a fitted effect of over 60% in size
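AlphaScreen displacement: compounds (up to 110uM) incubated 30 min at room temperature with a preformed 50 nM BAZ2B/50 nM biotinylated H3K14Ac peptide complex in PBS pH 7.4 with Tween-20. Donor and acceptor beads at 10 ug/mL final added, 20 min light-protected before reading.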
Sfp PPTase inh: inhibitors of Bacillus subtilis Sfp phosphopantetheinyl transferase; Q9F4F7; Biochemical Sfp PPTase activity, qHTS; Potency, µM, for inactives: largest response in the series, negative = inhibition, usual class: inhibitors; hit rate 3.5% among 310,000; AID 1490;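 also: the enzyme is Sfp with the accession as filed and its product quenches rhodamine fluorescence; 0% = enzyme reaction without inhibitor and -100% = no enzyme wells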
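Fluorescence-quenching assay: 15 nM Sfp-PPTase preincubated 15 min at room temperature with compound, then 5 uM rhodamine-CoA and 12.5 uM BHQ-2-labelled YbbR peptide added. Fluorescence (ex 525/em 598 nm) read at start and after 30 min; difference gives rate.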
HP1b binding inh: HP1-beta chromodomain-methylated histone interaction inhibition; P83916; Potency, µM (series often up to 114 µM), without a hit: at the top dose activity change, negative = inhibition, most hits filed as inhibitors; hit rate 0.56% among 390,000; AID 540317; AlphaScreen HP1-beta / biotin-H3K9me3 peptide binding; also: nearly all actives have a fitted effect of over 70% in size
Target sequence (P83916 whole entry, looked up): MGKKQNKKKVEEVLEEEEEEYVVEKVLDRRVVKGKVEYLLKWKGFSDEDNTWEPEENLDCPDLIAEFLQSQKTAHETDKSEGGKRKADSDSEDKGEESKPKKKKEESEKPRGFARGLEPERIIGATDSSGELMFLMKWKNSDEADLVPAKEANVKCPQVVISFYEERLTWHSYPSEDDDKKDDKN
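Compound inhibition of the preformed complex between 50 nM HP1-beta and 50 nM biotinylated H3K9me3 peptide was read by AlphaScreen. Buffer was PBS pH 7.4 with 0.01% Tween-20. Incubations ran 30 min at room temperature, with 10 ug/mL donor/acceptor beads.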
An asterisk follows results filed as active; ? = inconclusive; . = not tested or not shown; [ ] = remark or other dose. A selection: hits, their analogues and other compounds. The true share with any hit is near 12%. Calls follow the shape of the dose curve; as a rule, active = well fitted curve in the direction sought with a large enough effect; inconclusive = small, poorly fitted or top-dose-only effect, or another doubt; inactive = no such curve, though single readings can be large; an effect the other way counts as inactive or inconclusive. Potency is read from the fitted curve at half-maximal effect.

SMILES	G9a block	JMJD2A Tudor	BAZ2B block	Sfp PPTase inh	HP1b binding inh
CCCNc1[nH]c(=O)n(C)c(=O)c1N=O	40µM*	50µM*	-38%[57.1 µM]	8%	0%
COc1cc(C(=O)NC(=S)N(CCc2ccccc2)CCc2ccccc2)cc(OC)c1OC	9%[59 µM]	-24%	8.9µM*	9%	2%
CC1CCCC(C)N1/N=C/c1ccc(O)c(O)c1 (configuration not stated)	3.5µM*	22µM*	?	45µM*	?
COC(=O)c1c(NC(=O)CSc2ncn[nH]2)sc(C)c1C	4µM*	-12%	1%	.	15%
O=C(CSCc1cccc(Br)c1)N=Nc1c(O)[nH]c2ccccc12	21%[0.0925 µM]	-18%[57.1 µM]	50µM*	-9%	1%
CCCCCCCn1c(C)nnc1-c1cnn(C)c1N	-2%	-5%	?	4%	40%
COc1ccccc1-c1nc(C#N)c(N2CC(C)CC(C)C2)o1 (configuration not stated)	?	-5%	?	5%	5%
Cc1ccc(O)c(C(=O)c2cnc3c(c2)CN(C)C(=O)N3)c1	?	-16%	-8%	-10%	-10%
O=C(CSc1nnc2ccccn12)c1ccc2c(c1)OCCO2	40µM*	-10%	-4%	9%	49%
N#Cc1c(Cl)c(Cl)c2nnc(-c3ccc(Br)cc3)n2c1Cl	13µM*	.	56µM*	3%	.
COc1c(C2=CC(=O)N(C)C2=O)c2c(n1C)C(=O)c1ccccc1C2=O	.	.	.	25µM*	.
COc1cc(NC(=O)C2CCCO2)c(C(=O)O)cc1OC (configuration not stated)	0%[12.7 µM]	-15%	-9%	-2%	24%
Cc1cccn2c(CN[C@@H]3CCCC[C@H]3c3ccccc3)c(C(=O)N3CCOCC3)nc12	-8%	-12%	-21%	17%	20%
Cc1nc2[nH]onc2c2nccc(=O)c12	14µM*	-6%	-1%	0%	29%
Cc1ccc(N(CC(=O)Nc2cccc(F)c2)S(=O)(=O)c2cccs2)cc1	5%[59 µM]	-19%	.	.	6%
S=c1nn[nH]n1C12CC3CC(CC(C3)C1)C2	1.4µM*	50µM*	?	?	-5%
CC(C)(C)OC(=O)NCCCCCNC(=O)c1[nH]cnc1C(=O)Nc1ccon1	8%[0.501 µM]	-9%	56µM*	.	48%
CN(Cc1ccc(OCC(O)CN2CCCCC2)cc1)Cc1ccnc2ccccc12 (configuration not stated)	50µM*	-31%	-27%	-5%	-1%
Cc1nn(Cc2ccc(Cl)c(Cl)c2)c(C)c1NC(=O)c1cc(-c2ccc3c(c2)OCO3)on1	56µM*	-18%	50µM*	2%	4%
C#CCNC(=O)C1=C[C@H](c2ccc3c(c2)OCO3)C[C@H](OCc2ccc(CO)cc2)O1	?	-22%	-18%	-7%	39%
COc1ccc2cc(C(=O)N3CCN(c4ccc(F)cc4)CC3)[nH]c2c1	50µM*	3%	-9%	2%	21%
Cc1cc(C)c(NC(=S)NCC2CCN(C(C)c3ccccc3)C2)c(C)c1 (configuration not stated)	10µM*	?	-11%	3.5µM*	-23%
CCc1cc(C(c2ccncc2)N2CCN(C)CC2)c(NC(=O)c2ccccc2)s1 (configuration not stated)	40µM*	-35%	?	-17%	16%
CCn1c(/C=C2\C(=O)N(C(C)C)c3ccccc32)nc2ccccc2c1=O	3%[12.7 µM]	-7%[11.4 µM]	40µM*	-14%	-23%
CC(C)C(NS(=O)(=O)c1cccs1)C(=O)NCCN1CCN(c2ccccc2)CC1 (configuration not stated)	10%	-25%	4%	17%	1%
SMILES	G9a block	JMJD2A Tudor	BAZ2B block	Sfp PPTase inh	HP1b binding inh
N#Cc1cccc(-c2ccc3ncnc(N4CCNCC4)c3c2)c1	11%[0.501 µM]	.	.	-1%	.
NC(=O)C1c2ccccc2Oc2ccccc21	-4%	1%	-11%	5%	10%
O=C(NCC1COc2ccccc2O1)c1cccc(S(=O)(=O)N2CCCCC2)c1 (configuration not stated)	9%[12.7 µM]	-7%	-14%	.	47%
NC(=O)Oc1cccc(OC(N)=O)c1	8%[12.7 µM]	-2%	3%	10%	33%
COc1ccc(-c2csc(NS(=O)(=O)c3ccc([N+](=O)[O-])cc3)n2)cc1	?	?	35µM*	4%	-21%
Cc1ncc(CO)c(/C=N/Nc2cccc(Cl)n2)c1O	14%	-35%	7%	?	37%
Cc1cc(S(=O)(=O)Nc2ccc3c(c2)n(C)c(=O)n3C)ccc1F	-10%	-13%	?	7%	27%
CCC1SC(C)C/C(=N/NC(N)=O)C1C (configuration not stated)	?	5%	-1%	2%	19%
COC(=O)c1cc(S(=O)(=O)Nc2nn(C)c3ccccc23)oc1C	.	1%	3%	7%	24%
COc1ccccc1OCC(=O)Nc1cc2c(cc1C(=O)O)OCCCO2	7.9µM*	79µM*	-20%	79µM*	48%
COc1ccc(N2C(=O)[C@@H]3C(c4cccnc4)=NO[C@@H]3C2=O)cc1	.	-35%	-20%	79µM*	26%
Cc1ccc(C(=O)NCc2ccncc2)cc1S(=O)(=O)Nc1cccc(C)c1C	-47%	-5%	-18%	4%	13%
O=C(/C=C/Nc1ccc(F)c(F)c1)c1cccs1	45µM*	-19%	1%	-10%	31%
COC(=O)c1ccc(NCC(=O)Nc2cc(C)cc(C)c2)cc1	?	10%	-25%	6%	43%
C[n+]1cc[nH]c1SCC(=O)c1ccccc1	50µM*	-30%	-31%	-25%	0%
COc1ccc(CNC(=O)C(OC(=O)c2ccco2)c2ccccc2)cc1 (configuration not stated)	?	-13%	-16%	6%	13%
CN(CCC#N)C(=S)NC(=O)c1ccc(S(=O)(=O)N2CCOCC2)cc1	11µM*	-22%	-20%	?	-10%
CC(=O)Nc1cccc(NC(=O)CSc2nc(C)c(C)c(C)c2C#N)c1	10µM*	-7%	15%	?	16%
c1ccc(-c2cnnc(SCc3cn4cccnc4n3)n2)cc1	?	3%	-1%	?	40%
CN(C)C(=O)CCc1ccc2c3c([nH]c2c1)[C@]1(C)[C@@H](C(=O)N2CCCCC2)C[C@H](CC(=O)NCC24CC5CC(CC(C5)C2)C4)C(=O)N1CC3	.	-34%	.	.	-3%
CCOC(=O)C1=C(CS(=O)(=O)c2ccc(Br)cc2)NC(=O)NC1c1ccccc1 (configuration not stated)	-18%[59 µM]	-18%	-12%	.	30%
Oc1c(C(Nc2ccccn2)c2cccnc2)cc(Cl)c2cccnc12 (configuration not stated)	28µM*	40µM*	11µM*	-8%	0%
O=c1c2ccccc2nc(/C=C/c2ccccc2)n1CCc1ccccc1	64%[59 µM]	4%	11%	-3%	31%
CC(=O)N1c2ccc(Cl)cc2C2C=CCC2C1c1cccc2ccccc12 (configuration not stated)	13µM*	-35%	-33%	?	4%
NS(=O)(=O)c1ccc(NC(=S)N2CCN(Cc3ccc(Cl)c(Cl)c3)CC2)cc1	?	?	-38%	21%	17%
Cc1cc(C)n(-c2nc3ccccc3c(=O)n2OCCOc2ccccc2)n1	-12%[59 µM]	-34%[11.4 µM]	-3%	-19%	-2%
COc1cc(NC(=O)c2nc(-c3ccc(Cl)cc3)n3c2CCCCC3)cc(OC)c1OC	?	-20%	-35%	.	5%

Assay outcomes (PubChem)
